Assay outcomes from PubChem BioAssay.
Most compounds without a hit are left out; they make up all but 1.1% or so of the library.
A1 inh – inhibitors of the anti-apoptotic protein A1, read as caspase activation; MEF A1-2A-BIM cells, Caspase-Glo 3/7 luminescence, 3 h; percent of clofoctol response, vehicle zero; caspase activation, % (no concentration beside the values); 330,000 compounds, 0.066% hits;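 active means over half of replicate activation scores above 10%, or exactly half above 10 with the replicate mean above 10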
HTR5A ag – counter-screen for OPRM1-OPRD1 agonists: human HTR5A agonism. P47898. HTR5A agonist assay, luminescence, cell-based. activation, % at 9.3 µM. 340,000 compounds, 0.61% hits; in the data active means activation mostly above about 9.5%, no sharp cut-off; inactive means mostly below about 7.6%;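 further: 0% = cells with vehicle only and 100% = reference agonist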
Target sequence (P47898 whole entry, looked up): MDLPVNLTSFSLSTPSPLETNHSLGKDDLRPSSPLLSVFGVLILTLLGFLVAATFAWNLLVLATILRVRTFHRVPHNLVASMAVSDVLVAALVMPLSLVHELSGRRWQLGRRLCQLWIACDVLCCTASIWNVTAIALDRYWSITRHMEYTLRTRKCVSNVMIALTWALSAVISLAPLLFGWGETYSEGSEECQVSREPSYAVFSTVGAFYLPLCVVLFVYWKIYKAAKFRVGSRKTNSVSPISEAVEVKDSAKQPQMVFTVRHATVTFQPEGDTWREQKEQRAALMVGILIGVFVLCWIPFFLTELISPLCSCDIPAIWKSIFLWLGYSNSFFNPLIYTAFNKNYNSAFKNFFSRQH
MOR-DOR inv ag-1 – inverse agonist of human OPRM1-OPRD1 heterodimerization. cell-based MOR-DOR heterodimer luminescence, inverse agonism. AID 504357. 340,000 compounds, 0.21% hits. P35372+P41143. inhibition, % at 9.3 µM; in the data active means inhibition above about 22%, passing the limit was not always enough;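 further: 0% = cells with DMSO and 100% = wells without cells with DMSO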
OPRM1-OPRD1 ag – agonists of human mu-delta opioid receptor heterodimerization. P35372+P41143. cells, OPRM1-OPRD1 heterodimerization, luminescence. activation, % at 9.3 µM. 340,000 compounds, 0.3% hits. AID 504326; in the data active means activation above about 18%;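 further: 0% = vehicle-treated cells and 100% = reference agonist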
HTR5A inv ctr – inverse agonist of human HTR5A in OPRM1-OPRD1 counter-screen; inhibition, % at 9.3 µM; 340,000 compounds, 0.083% hits; P47898; AID 504634; HTR5A cell line, luminescence, inverse agonism; in the data active means inhibition mostly above about 23%, no sharp cut-off; inactive means mostly below about 18%;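 further: 0% = cells with DMSO and 100% = no-cell wells with DMSO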
MOR-DOR inv ag-2 – opioid heterodimer inverse agonism, HTR5A counter-screen; 190 tested, under 10 active; shares compounds with HTR5A inv ctr; inhibition, % at 9.3 µM; AID 504912; U2OS counter-screen cells, complementation luminescence;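 further: 0% = cells with DMSO and 100% = wells without cells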
HTR5A inv confrm – HTR5A (human) inverse agonism, confirmation. AID 504916. inhibition, % at 9.3 µM. 190 tested, under 10 active. HTR5A-expressing cells, luminescence. shares compounds with HTR5A inv ctr;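 further: 0% = cells with DMSO and 100% = no cells with DMSO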
* hit, by the source's call; i = inactive; x = no result given. Unless noted, how the calls were made is not given here.

SMILES	A1 inh	HTR5A ag	MOR-DOR inv ag-1	OPRM1-OPRD1 ag	HTR5A inv ctr	MOR-DOR inv ag-2	HTR5A inv confrm
Cc1ccc2ccc(C(Nc3cccc(C(F)(F)F)c3)c3cccnc3)c(O)c2n1 (centres undefined)	1	-32	-24	4	89*	-11	-13
COc1ccccc1-c1noc(-c2ccccc2C(=O)NCC2CCCO2)n1 (centres undefined)	0	2	11	-2	17	x	x
COc1ccc(C(=O)Nc2cc(OC)ccc2OC)cc1	-1	-9	9	-1	-3	x	x
Nc1n[nH]c(=S)n1/N=C1/C(=O)Nc2ccccc21	x	-1	7	-1	3	x	x
COc1ccc(NC(=O)COC(=O)[C@@H]2CCCN2S(=O)(=O)c2ccccc2F)c(OC)c1	1	6	6	-1	-16	x	x
O=S(=O)(NN=C1CCCCCC1)c1ccc(Cl)cc1	-2	3	17	-3	-30	x	x
O=[N+]([O-])c1ccc(N/N=C/c2ccc(O)c(O)c2O)c(S(=O)(=O)N2CCOCC2)c1	x	-10	4	-1	27*	8	5
CCCN1/C(=C(\C#N)C2=NS(=O)(=O)c3ccccc32)N(C)c2ccccc21	x	1	-3	1	-5	x	x
CCC1(CC)C(=O)C(C)(C)C(=O)OC1c1cccs1 (centres undefined)	0	1	4	-1	3	x	x
Cc1ccc(NC(=S)N/N=C2/CCCCc3ccccc32)cc1	-1	-15	-3	0	44*	-231	-44
COCCCNC(=O)c1cc(C(=O)c2ccccc2Br)c[nH]1	0	-26	2	0	71*	-37	-23
COc1ccc(-c2ccncc2)cc1OC	-1	-1	12	-2	-7	x	x
CCOc1cc(/C=N/NC(=O)c2cccs2)cc([N+](=O)[O-])c1O	x	-9	22	-4	25*	55*	-4
COc1ccc(Cl)cc1C(=O)NNC(=O)COC(=O)CCN=C1NS(=O)(=O)c2ccccc21	0	-29	29	-6	71*	-20	-138
CC(C)Oc1ccc(C2CC(=O)NC2=O)cc1 (centres undefined)	-2	1	11	-2	-10	x	x
CCCN(CC(=O)Nc1ccccc1C)C(=O)c1ccc(-c2ccc(C(C)=O)cc2)o1	0	-5	14	-3	43*	-60	-8
Cc1ccc(-c2nc3cnccn3c2Nc2ccc3c(c2)OCO3)cc1	-1	3	-1	0	0	x	x
COCc1nnc(NC(=O)c2ccc(S(=O)(=O)N(C)Cc3ccccc3)cc2)o1	1	-13	-4	1	33*	26	4
CCCCNC(=S)NNC(=O)CCn1cc(C)cn1	0	-2	11	-2	20	x	x
CCc1noc(C)c1C(=O)N(CC)c1nc2c(C)cccc2s1	0	7	-67	10	-20	x	x
COc1ccc(Oc2ncc(CN3CCN(c4ccccc4)CC3)s2)cc1	0	10*	-47	8	-38	x	x
CCN1c2ccccc2S(=O)(=O)c2ccccc21	2	-10	17	-4	34*	2	-5
N#CC1=C2N=C(N)c3c(sc4c3CCCCC4)N2C2=C(C(=O)CCC2)C1c1ccccc1 (centres undefined)	-1	1	6	-1	12	x	x
Cc1sc(NC(=O)CS(=O)(=O)c2ccccc2)c(C#N)c1C	1	-16	5	-1	41*	-15	-8
O=C(CSc1nnc(-c2ccccc2Br)o1)N1CCOCC1	-1	-9	2	0	25*	i	-64
SMILES	A1 inh	HTR5A ag	MOR-DOR inv ag-1	OPRM1-OPRD1 ag	HTR5A inv ctr	MOR-DOR inv ag-2	HTR5A inv confrm
O=C(NS(=O)(=O)c1ccc2c(c1)OCCO2)c1ccccc1	-1	-3	-1	0	-10	x	x
Oc1c(C(c2ccccn2)N2CCCCC2)cc(Cl)c2cccnc12 (centres undefined)	0	-10	-43	9	29*	6	5
COCCn1c(SCC(=O)NNC(=O)c2cc(Cl)ccc2OC)nnc1-c1ccncc1	2	-18	6	-1	43*	-24	-154
O=C(CN1CCN(S(=O)(=O)c2ccc(F)cc2)CC1)NC1CCCC1	1	0	7	-1	35*	-17	6
CN(Cc1ccccc1)C(=O)COC(=O)c1cc(=O)[nH]c2ccccc12	0	-3	8	-2	12	x	x
CC(C)(C)NS(=O)(=O)c1ccc(NC(=O)C2CCCCC2)cc1	1	2	-1	0	9	x	x
COc1cc(-c2noc(C)c2/C=C/c2ccc(OC(C)=O)cc2)cc(OC)c1OC	1	4	2	0	-27	x	x
O=C1CCC[C@@H]2C[C@@]3(C[C@@H]4CCN1[C@H]24)Nc1cc([N+](=O)[O-])ccc1NC3=NC1CCCCC1	x	-2	16	-3	35*	-24	-13
O=C(NC(c1ccc(Cl)cc1)c1cc(Cl)c2cccnc2c1O)c1cccnc1 (centres undefined)	0	-11	5	-1	30*	0	-9
O=c1[nH]n2c(=O)c3c([nH]c2c1N=Nc1cccc(Cl)c1)CCCC3	0	-4	27	-5	42*	i	-1
COc1cc(C(=O)O/N=C(\N)c2ccc([N+](=O)[O-])cc2)cc(OC)c1OC	0	4	-74	10	-11	x	x
NC(=O)c1c(NC(=O)CSc2nnc(Cc3ccccc3)n2Cc2ccco2)sc2c1CCC2	0	3	-1	0	-11	x	x
COC(=O)c1cc(S(=O)(=O)NCC2CCN(CCc3cccs3)CC2)cn1C	0	0	6	-1	41*	-21	-2
O=[N+]([O-])c1cccc(/C=N/Nc2nc(NCc3ccccc3)nc(N3CCOCC3)n2)c1O	0	-32	15	-3	88*	0	12
COc1ccc(/C=C/c2ccc3cccc(O)c3n2)c(OC)c1OC	0	-9	13	-3	35*	-58	28
C=CCn1c(Cc2cccc3ccccc23)n[nH]c1=S	1	-8	-4	1	28*	2	2
COc1cccc(C(C(=O)NC(C)(C)C)N(C(=O)CCC(=O)Nc2cc(C)on2)C(C)(C)C)c1OC (centres undefined)	1	-26	1	0	91*	-6	4
Cc1ccc(-c2nnc(-c3ccccc3Br)o2)cc1	-6	0	-19	4	2	x	x
O=C(CCNC(=O)c1ccc([N+](=O)[O-])cc1)Nc1ccc(S(=O)(=O)N2CCOCC2)cc1	0	2	-6	1	29	x	x
